Unmarked numbers belong to inactive results.
These compounds were tested on Pseudomonas aeruginosa PA14 dppA1-A5 penta mutant + pBBR5.DppA1 (PA14_58350) (assay: respiration area under curve with compound as sole nitrogen source, 24 h (OmniLog AUC (arbitrary units)); higher = more respiration / better utilisation as nitrogen source).
Procedure: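 Biolog Phenotype MicroArray plates PM6-PM8: each di/tripeptide is the sole nitrogen source. Tetrazolium reduction was read in the OmniLog for 24 h at 37°C and summarised as area under the respiration curve (arbitrary units). Values below 2000 count as no respiration. Strain is the SBP penta mutant complemented with DppA1 on a plasmid under its native promoter. Lys/His/Cys peptides are excluded.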

| Compound | respiration area under curve |
| --- | --- |
| CC(C)C[C@@H](NC(=O)CNC(=O)CN)C(=O)O (plate: PM8) | 232 |
| CC(C)C[C@H](NC(=O)CNC(=O)CN)C(=O)O (plate: PM8) | 3880 (active) |
